# From PMC12431657, “Discovery and mechanistic insights of dibenzoylmethane as a broad spectrum inhibitor of coronavirus” (PLOS Pathogens, 2025)
# Counter-ions that a name gives are not always drawn. Like-named read-outs stand apart in the source and are kept apart here. Among all 3,300 compounds or so, about 95 (3%) showed an effect of 50% or more. This is one part of a sample in which strong results are shown more often than they occur.
# System: HCoV-229E
# Parameters: species or system Huh-7; HTS, protection from HCoV-229E induced cell death, luminescent cell viability (CellCounting-Lite 2.0), inhibition rate
# Settings: 24 h post infection, 1 h compound pre-incubation, 10 µM, inhibitor
Structure (SMILES),229E Inhibition rate [%],"229E Inhibition rate (229E Inhibition rate, 24 h) [%]"
C/C(=C\CC[C@@H](C)[C@H]1CC[C@@]2(C)C3=CC[C@H]4C(C)(C)[C@@H](O)CC[C@]4(C)C3=CC[C@]12C)CO [Ganoderol B],7.7,
C=C(CC[C@@H](C(=O)O)[C@H]1[C@H](O)C[C@@]2(C)C3=CC[C@H]4C(C)(C)[C@@H](O)CC[C@]4(C)C3=CC[C@]12C)C(C)C [Dehydrotumulosic acid],8.5,
CC1(C)O[C@H]2CC(=O)OC[C@]23[C@H]2CC[C@@]4(C)[C@H](c5ccoc5)OC(=O)[C@H]5O[C@]54[C@]2(C)[C@@H](O)C(=O)[C@@H]13 [Rutaevin],0,
"COc1ccc(OC)cc1 [1,4-Dimethoxybenzene]",21,
"COc1cc(O)cc(OC)c1 [3,5-Dimethoxyphenol]",32.7,
"COc1cc(OC)cc(OC)c1 [1,3,5-Trimethoxybenzene]",55.2,
O=C1N[C@@H](Cc2ccccc2)C(=O)N2CCC[C@@H]12 [Cyclo(L-Phe-L-Pro)],11.1,
Oc1ccc(CCc2cc(O)cc(O)c2)cc1 [Dihydroresveratrol],10.7,
CCCCCCCCCCCC1=C(O)C(=O)C=C(O)C1=O [Embelin],12.3,
CCCCCCCCCCCCCCCc1cc(O)cc(O)c1 [5-Pentadecylresorcinol],51.7,
O=c1c(O)c(-c2ccc(O)cc2)oc2c(O)c(O)cc(O)c12 [Herbacetin],0,
O=C1CCC[C@@H]2[C@H]3CCCN4CCC[C@@H](CN12)[C@H]34 [Allomatrine],8.4,
COC[C@@H]1Cc2cc(OC)c3c(c2[C@H](c2ccc(OC)c(OC)c2)[C@H]1COC)OCO3 [Hypophyllanthin],24.8,
C=C1C(=O)O[C@H]2C[C@@H](C)[C@@H]3[C@@H](OC(C)=O)C[C@H](O)[C@@]3(C)[C@@H](OC(C)=O)[C@H]12 [Britannin],3,
C=C1C(=O)O[C@H]2C[C@@H](C)[C@@H]3C=CC(=O)[C@@]3(C)[C@@H](OC(C)=O)[C@H]12 [Bigelovin],4.5,
C=C1C(=O)O[C@H]2C[C@@H](C)[C@@H]3CCC(=O)[C@@]3(C)[C@@H](OC(C)=O)[C@H]12 [Ergolide],57.9,
CC1(C)O[C@H]2CC(=O)OC[C@@]23[C@H]1CC(=O)[C@@]1(C)C2=CC(=O)O[C@@H](c4ccoc4)[C@]2(C)CC[C@@H]13 [Deoxylimonin],9.8,
CC(=O)O[C@@]12CO[C@@H]1C[C@@H](O)[C@@]1(C)C(=O)[C@H](O)C3=C(C)[C@@H](OC(=O)[C@H](O)[C@@H](NC(=O)c4ccccc4)c4ccccc4)C[C@@](O)([C@@H](OC(=O)c4ccccc4)[C@H]21)C3(C)C [7-Epi 10-desacetyl paclitaxel],21.4,
O=C(N[C@H](COC(=O)[C@H](Cc1ccccc1)NC(=O)c1ccccc1)Cc1ccccc1)c1ccccc1 [Asperphenamate],18,
CCCCC/C=C\C/C=C\CCCCCCCC(=O)NCc1ccccc1 [N-Benzyllinoleamide],24.5,

Structure (SMILES),229E Inhibition rate [%],"229E Inhibition rate (229E Inhibition rate, 24 h) [%]"
CCCCCCCCCCC/C=C\CCCCC(=O)O [Petroselinic acid],0,
CCCCCCCC/C=C\CCCCCCCC(=O)O [Oleic acid],,9.2
CCCCCCCCCCCCCCCCCC(=O)NCc1ccccc1 [N-Benzyloctadecanamide],46.3,
CCCCCCCC/C=C\CCCCCCCC(=O)NCc1ccccc1 [N-Benzyloleamide],52.8,
CCCCCC/C=C\CCCC(=O)O [cis-5-Dodecenoic acid],63.5,
Nc1nc(=O)n([C@H]2C[C@H](O)[C@@H](CO)O2)cc1CO [5-Hydroxymethyl-2’-deoxycytidine],0,
OC[C@H]1OC(O)[C@H](O)[C@H](O)[C@@H]1O (stereo partly drawn) [D-Allose],0,
C=C(C)[C@@H]1CC[C@]2(COC(C)=O)CC[C@]3(C)[C@H](CC[C@@H]4[C@@]5(C)CC[C@H](OC(C)=O)C(C)(C)[C@@H]5CC[C@]43C)[C@@H]12 [Betulin diacetate],4.9,
O=c1ccc2cc3ccoc3c(O)c2o1 [Xanthotoxol],35.1,
"CC(C)=CC[C@H](OC(=O)C=C(C)C)C1=CC(=O)c2c(O)ccc(O)c2C1=O [β,β-Dimethylacrylalkannin]",17.4,
CC(=O)O[C@@H](CC=C(C)C)C1=CC(=O)c2c(O)ccc(O)c2C1=O [Acetylalkannin],10.1,
"CC(C)=CC[C@@H](OC(=O)C=C(C)C)C1=CC(=O)c2c(O)ccc(O)c2C1=O [β,β-Dimethylacrylshikonin]",50.2,
C[n+]1cccc(C(=O)[O-])c1 [Trigonelline],,7.5
O=c1cc(-c2ccccc2)oc2cc(O[C@@H]3O[C@H](CO)[C@@H](O)[C@H](O)[C@H]3O)c(O)c(O)c12 [Oroxin A],34.7,
O=C(O)c1ccc[nH]1 [Pyrrole-2-carboxylic acid],6.8,
CC(=O)c1ccc[nH]1 [2-Acetylpyrrole],51.6,
CC(=O)c1ccccc1 [Acetophenone],31.9,
CCCCCCCCC1=C(CCCCCCCC(=O)O)C1 [Sterculic acid],20,
CC(=O)NCCCCCN [N-(5-Aminopentyl)acetamide],61.9,
CC(=O)NCCCCN [N-Acetylputrescine hydrochloride],17.4,

Structure (SMILES),229E Inhibition rate [%],"229E Inhibition rate (229E Inhibition rate, 24 h) [%]"
CC(=O)NCCCCNCCCN [N8-Acetylspermidine dihydrochloride],37.4,
C[C@@]1(C(=O)O)CC[C@]2(C)CC[C@]3(C)C4=CC(=O)c5c(cc(O)c(O)c5C=O)[C@]4(C)CC[C@@]3(C)[C@@H]2C1 [Demethylzeylasteral],6.3,
CCCCCCC/C=C/C(=O)CCc1ccc(O)c(OC)c1 [[8]-Shogaol],39.3,
C/C=C1/CN2[C@@H]3C[C@@]45c6ccccc6N[C@]4(O3)[C@@H]2C[C@@H]1[C@H]5C(=O)OC [Picrinine],51.7,
C/C=C1/CN2[C@H]3Cc4c([nH]c5ccccc45)[C@]2(O)C[C@@H]1[C@@]3(CO)C(=O)OC [16-Epivoacarpine],7.1,
C/C=C1/CN2CCc3c([nH]c4ccccc34)[C@@H]2C[C@@H]1/C(=C/OC)C(=O)OC [Geissoschizine methyl ether],0,
O=C(O)CNC(=O)/C=C/c1ccccc1 [Cinnamoylglycine],41.7,
O=C(O)C[C@@](O)(C(=O)O)[C@H](O)C(=O)O [(-)-Hydroxycitric acid],12.3,
CC(C)=C/C=C1\O[C@@H]2CC(C)=CC(=O)[C@@H]2[C@]1(C)O [Bisabolangelone],30,
O=Cc1ccc(O)cc1 [p-Hydroxybenzaldehyde],10.9,
CC(C)=CCC[C@](C)(O)[C@H]1CC[C@]2(C)[C@@H]1[C@H](O)C[C@@H]1[C@@]3(C)CC[C@H](O)C(C)(C)[C@@H]3[C@@H](O[C@@H]3O[C@H](CO)[C@@H](O)[C@H](O)[C@H]3O[C@@H]3O[C@@H](C)[C@H](O)[C@@H](O)[C@H]3O)C[C@]12C [Ginsenoside Rg2],54.2,
CC(C)=CCC[C@](C)(O)[C@H]1CC[C@]2(C)[C@@H]1[C@H](O)C[C@@H]1[C@@]3(C)C[C@@H](O)[C@H](O[C@@H]4O[C@H](CO)[C@@H](O)[C@H](O)[C@H]4O[C@@H]4O[C@H](CO)[C@@H](O)[C@H](O)[C@H]4O)C(C)(C)[C@@H]3CC[C@]12C [Gypenoside L],61.5,
CC(C)=CCC[C@](C)(O)[C@H]1CC[C@]2(C)[C@@H]1[C@H](O)C[C@@H]1[C@@]3(C)CC[C@H](O)C(C)(C)[C@@H]3[C@@H](O[C@@H]3O[C@H](CO)[C@@H](O)[C@H](O)[C@H]3O[C@@H]3O[C@H](CO)[C@@H](O)[C@H](O)[C@H]3O)C[C@]12C [Ginsenoside Rf],28.3,
CC(C)=CCC[C@](C)(O[C@@H]1O[C@H](CO)[C@@H](O)[C@H](O)[C@H]1O)[C@H]1CC[C@]2(C)[C@@H]1[C@H](O)C[C@@H]1[C@@]3(C)C[C@@H](O)[C@H](O[C@@H]4O[C@H](CO)[C@@H](O)[C@H](O)[C@H]4O[C@@H]4O[C@H](CO)[C@@H](O)[C@H](O)[C@H]4O)C(C)(C)[C@@H]3CC[C@]12C [Gypenoside XLVI],10.6,
CC(C)=CCC[C@@](C)(O)[C@H]1CC[C@]2(C)[C@@H]1[C@H](O)C[C@@H]1[C@@]3(C)C[C@@H](O)[C@H](O[C@@H]4O[C@H](CO)[C@@H](O)[C@H](O)[C@H]4O[C@@H]4O[C@H](CO)[C@@H](O)[C@H](O)[C@H]4O)C(C)(C)[C@@H]3CC[C@]12C [Gypenoside LI],0,
CC(C)=CCC[C@@](C)(O)[C@H]1CC[C@]2(C)[C@@H]1[C@H](O)C[C@@H]1[C@@]3(C)CC[C@H](O)C(C)(C)[C@@H]3[C@@H](O[C@@H]3O[C@H](CO)[C@@H](O)[C@H](O)[C@H]3O[C@@H]3O[C@@H](C)[C@H](O)[C@@H](O)[C@H]3O)C[C@]12C [20(R)-Ginsenoside Rg2],5.2,
COc1ccc([C@H]2OC[C@H]3[C@@H]2CO[C@H]3c2ccc(O[C@@H]3O[C@H](CO)[C@@H](O)[C@H](O)[C@H]3O)c(OC)c2)cc1OC [Phillyrin],0,
COc1cc([C@@H]2[C@H]3CO[C@@]4(O)C(=O)[C@@H]2C=C([C@H]2Oc5cc(O)cc(O)c5C(=O)[C@@H]2O)[C@@H]34)ccc1O [Silydianin],51.4,
COc1cc(C2Oc3ccc([C@H]4Oc5cc(O)cc(O)c5C(=O)[C@@H]4O)cc3OC2CO)ccc1O (stereo partly drawn) [Isosilybin],0,
COc1cc(C2Oc3cc([C@H]4Oc5cc(O)cc(O)c5C(=O)[C@@H]4O)ccc3OC2CO)ccc1O (stereo partly drawn) [Silybin],13,
